From ChEMBL document CHEMBL3988442, “University of Dundee, Small-Polar-MMV Screening Library” (2021)

What was measured:
[1] = target: T1, Aspartate--tRNA(Asp/Asn) ligase (Mycobacterium tuberculosis (strain ATCC 25618 / H37Rv)) (UniProt P9WFW3); assay: Assay for Asp RNA synthetase-1 from Mycobacterium tuberculosis; format: functional; set-up: scale not given: direction of the effect not stated beside the values; details: 30 µM; note: in the data most compounds retested in dose-response had high values
T1 sequence (whole entry): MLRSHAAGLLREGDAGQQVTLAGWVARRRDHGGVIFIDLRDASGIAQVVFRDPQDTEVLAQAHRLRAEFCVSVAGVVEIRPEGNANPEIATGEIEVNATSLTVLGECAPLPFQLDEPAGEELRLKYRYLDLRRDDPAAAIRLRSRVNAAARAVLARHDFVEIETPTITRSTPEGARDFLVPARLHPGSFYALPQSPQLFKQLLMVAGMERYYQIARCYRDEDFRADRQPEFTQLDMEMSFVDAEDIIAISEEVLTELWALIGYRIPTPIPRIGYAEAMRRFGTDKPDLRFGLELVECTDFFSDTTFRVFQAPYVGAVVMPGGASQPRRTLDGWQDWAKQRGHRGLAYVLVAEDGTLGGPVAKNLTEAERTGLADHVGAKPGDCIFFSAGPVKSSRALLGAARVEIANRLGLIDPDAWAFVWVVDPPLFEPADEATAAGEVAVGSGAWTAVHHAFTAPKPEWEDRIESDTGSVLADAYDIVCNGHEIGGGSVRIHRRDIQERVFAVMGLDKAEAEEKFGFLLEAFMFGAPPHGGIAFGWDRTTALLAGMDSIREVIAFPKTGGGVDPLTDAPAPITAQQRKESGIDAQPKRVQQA

[2] = target: Shiga toxin 2 (Escherichia coli O157:H7) (UniProt P09385+P09386); assay: E. coli 0.157:H7 Shiga Toxin SOP - stx2 screening assay; format: functional; set-up: scale not given: direction of the effect not stated beside the values; details: 30 µM

Row | SMILES | Percent Effect [1] [%] | Percent Effect [2] [%]
1 | Cc1nc(C)n(CC2CCCN2Cc2cscn2)n1 (stereo not given) | -5.82 | 24.1
2 | O=C(CCc1nc2cccnc2[nH]1)NCc1ccc2c(c1)OCO2 | 0.0581 | -41.8
3 | Cc1cccc(-c2noc(CN3CCc4nn(C)c(=O)cc4C3)n2)c1 | 47.9 | -21.4
4 | O=C1C[C@H]2[C@@H](CCN2C(=O)Cc2cccs2)N1Cc1cccnc1 | -2.94 | -6.22
5 | Cc1ccc(C(=O)N2C[C@H]3CCC[C@@]3(COCc3cccnc3)C2)s1 | 6.3 | -7.06
6 | CCN(Cc1ccc2c(c1)OCCO2)C(=O)NCc1cc[nH]n1 | 3.66 | 27.9
7 | CCC(=O)Nc1ccc(C(C)NC(=O)COCCOC)cc1 (stereo not given) | 0.539 | -16.3
8 | COc1ccc(C(=O)N2CCCC(CNS(C)(=O)=O)C2)cc1F (stereo not given) | 1.03 | 22.9
9 | Cc1nc(CN2CCC(C(=O)O)(n3ccc(-c4ccco4)n3)CC2)co1 | -1.98 | -9.21
10 | CC(O)CN1CCN(C(=O)c2cc3ccccc3c(=O)[nH]2)CC1 (stereo not given) | 0.869 | -10.8
11 | CC(CNC(=O)Nc1ccc(N(C)C)nc1)Cn1cccn1 (stereo not given) | 5.91 | -40.9
12 | CCc1ccc(S(=O)(=O)Nc2c(C)cccc2C(=O)O)s1 | 0.112 | 25.9
13 | COc1ccc(OCCN(C)C(=O)NC(C)c2nncn2C)cc1 (stereo not given) | -1.96 | -14.8
14 | COc1ccc(F)cc1C(=O)N(C)Cc1cc(C)on1 | -3.3 | -29.3
15 | Cc1cnn(CCNCc2nc(Cc3ccccc3)no2)c1 | -1.23 | 25
16 | COCc1ccccc1NC(=O)[C@@H]1CCCN1C(=O)c1ccco1 | -0.557 | -2.06
17 | CCCc1cc(C(=O)N2CCCC(n3ccnc3C)C2)[nH]n1 (stereo not given) | -3 | -5.55
18 | Fc1ccc(CN2CCC(c3nccnc3-n3ccnc3)CC2)cc1 | -5.52 | -0.684
19 | CCc1c(C(=O)N2CCCN(C(C)=O)CC2)cnn1C(C)(C)C | 0.899 | 3.41
20 | CCOc1ncccc1C(=O)N1CCCC1c1c(C)nn(C)c1OC (stereo not given) | -0.602 | -8.49
21 | CC(Cn1cccn1)NC(=O)Nc1nnc(C2CC2)s1 (stereo not given) | -7.13 | 7.79
22 | CCC(=O)N1CCC(Cc2ccccc2-c2ccccc2)(C(N)=O)C1 (stereo not given) | -7.87 | 6.14
23 | c1ccc(-n2ncc(CN3CCCC3Cn3cccn3)n2)cc1 (stereo not given) | -5.28 | 2.57
24 | CN(C)C(=O)N1CCC2(CCCN(Cc3cnn(C)c3)C2)C1 (stereo not given) | -0.168 | 0.121
25 | CC(C(=O)NCc1ccnc(Oc2ccc(F)cc2)c1)n1cncn1 (stereo not given) | -5.88 | 6.33

Row | SMILES | Percent Effect [1] [%] | Percent Effect [2] [%]
26 | CN(C)c1nccc(N2CCO[C@H]3CN(CC4CCOCC4)C[C@H]32)n1 | -1.41 | -89.3
27 | O=C(c1ccc(F)c(F)c1)N1CCCSCC1CN1CCCC1 (stereo not given) | 3.66 | 2.2
28 | Cc1cc(CN(C)C(=O)c2ccnc(N(C)C)c2)no1 | -3.84 | -18.4
29 | Cn1nnc2c1C(COCc1ccccn1)CN(C(=O)c1cccs1)C2 (stereo not given) | 0.388 | 13.7
30 | O=C(c1ccccc1N1CCOCC1)N1CCCC(n2cccn2)C1 (stereo not given) | 0.062 | 19.5
31 | O=C(Nc1ccc(CCN2CCC(O)CC2)cc1)Nc1cccnc1 | -0.212 | -83.7
32 | Cc1ccc(NC2CCN(C(=O)c3cnc(C)s3)CC2)nn1 | -1.51 | -19.5
33 | O=C1[C@H]2CC[C@H](CN(C3CSCCSC3)C2)N1Cc1cscn1 | 2.92 | -34.4
34 | Cc1cc(C)n(CCC(=O)N2CCC(c3nc(C(C)C)no3)CC2)n1 | 2.47 | -18.2
35 | Cc1cncc(C2CCCN(C(=O)c3scnc3C)C2)n1 (stereo not given) | -4.36 | -1.58
36 | CC(CN1CCOCC1)NCC1CCN(c2cnn(C)c(=O)c2)CC1 (stereo not given) | 2.84 | -6.71
37 | Cc1nc(CCNC(=O)NCc2ccc(N(C)C)nc2)cs1 | -1.75 | 6.63
38 | O=C(Cn1cc(-c2ccccc2)ncc1=O)Nc1nnc[nH]1 | -0.342 | 6.34
39 | CC(=O)N1CCC(Cc2cnc(-c3c(C)nn(C)c3C)cn2)C1 (stereo not given) | -3.46 | -8.45
40 | Cc1cc(NC(=O)CCN(CC2CCOC2)C2CC2)no1 (stereo not given) | -6.8 | -16.3
41 | O=C(NCc1ccco1)[C@@H]1CCO[C@@H]2CCN(c3ccncn3)C[C@H]21 | 1.19 | -15.1
42 | CN(Cc1ccsc1)C(=O)Nc1ccc(S(=O)(=O)N(C)C)cc1 | 0.428 | -3.75
43 | COc1cccc2c1OCC(CNC(=O)CCCN1CCOCC1)C2 (stereo not given) | 4.84 | 5.01
44 | Cc1cc2nc(SCC(=O)N3CCOCC3)n(CC(C)C)c(=O)c2[nH]1 | 11.7 | -10.1
45 | Cc1n[nH]c(C)c1C1CCCN1C(=O)CNC(=O)C(C)(C)C (stereo not given) | 1.09 | -19.5
46 | COc1ccc(C2CCCN2C(=O)c2csc(NC(C)=O)n2)cc1 (stereo not given) | 0.516 | -30.4
47 | Cc1noc(C)c1C(=O)NCC(c1ccc(F)cc1)N(C)C (stereo not given) | 1.51 | 16
48 | Cc1cnn(CC2CCCN2C(=O)CCc2nc3ccccc3[nH]2)c1 (stereo not given) | -0.857 | -31.6
49 | CSCC(CCO)NC(=O)Nc1cc(C)ccc1C (stereo not given) | 6.04 | -16.3
50 | CCCc1nc(N2CCN(CC)CC2)c2c(n1)c(C)nn2CC | 11.2 | -8.6
